Source: PubChem BioAssay (Buhrlage Lab, Dana-Farber Cancer Institute and Novartis Institutes for BioMedical Research (Cambridge, Mass))
UCHL1 inh – human UCHL1 deubiquitinase inhibition. P09936. purified UCHL1, Ub-rhodamine cleavage fluorescence. inhibition, % at 20 µM. 47,000 tested, 0.2% active
USP10 block – human USP10 deubiquitinase inhibition; Q14694; purified USP10, Ub-rhodamine fluorescence, 60 min; inhibition, % at 20 µM; 47,000 tested, 1.1% active
Target sequence (Q14694 whole entry, looked up): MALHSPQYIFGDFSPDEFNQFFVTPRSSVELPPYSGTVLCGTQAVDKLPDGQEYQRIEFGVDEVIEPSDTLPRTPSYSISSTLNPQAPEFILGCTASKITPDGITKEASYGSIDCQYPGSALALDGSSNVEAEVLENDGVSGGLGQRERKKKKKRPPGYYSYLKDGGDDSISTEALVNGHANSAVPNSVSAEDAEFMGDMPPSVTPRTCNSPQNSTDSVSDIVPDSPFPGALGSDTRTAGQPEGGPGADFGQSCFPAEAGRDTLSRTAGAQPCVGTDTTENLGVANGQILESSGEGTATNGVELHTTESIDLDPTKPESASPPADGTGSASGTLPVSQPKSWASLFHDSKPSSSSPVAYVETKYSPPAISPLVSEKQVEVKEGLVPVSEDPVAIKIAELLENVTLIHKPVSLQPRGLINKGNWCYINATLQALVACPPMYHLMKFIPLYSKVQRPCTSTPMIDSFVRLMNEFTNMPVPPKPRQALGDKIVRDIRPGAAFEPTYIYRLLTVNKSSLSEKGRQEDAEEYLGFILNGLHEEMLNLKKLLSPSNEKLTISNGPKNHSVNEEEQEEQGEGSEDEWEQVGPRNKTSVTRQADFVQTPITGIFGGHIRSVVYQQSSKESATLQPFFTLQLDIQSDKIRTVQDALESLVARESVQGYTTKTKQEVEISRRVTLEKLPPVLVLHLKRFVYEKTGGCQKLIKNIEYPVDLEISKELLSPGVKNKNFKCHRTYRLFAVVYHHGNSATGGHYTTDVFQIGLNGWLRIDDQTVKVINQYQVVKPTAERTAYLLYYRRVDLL
USP7 inh – blocks human USP7 ubiquitin-rhodamine cleavage; Q93009; purified USP7, Ub-rhodamine cleavage fluorescence; inhibition, % at 20 µM; 47,000 tested, 0.3% active
USP8 block – blocks human USP8 ubiquitin-rhodamine cleavage | purified USP8, Ub-rhodamine cleavage fluorescence, 30 min | P40818 | inhibition, % at 20 µM | 47,000 tested, 4.2% active
Hits are given with their value; . = inactive; / = not tested or not shown. In the library only some 4.6% were active in any assay of this set; here they are far more common. Rule as the data show it: active = inhibition above about 30%; inactive = the rest.

SMILES	UCHL1 inh	USP10 block	USP7 inh	USP8 block
O=C(c1cc(F)ccc1F)N1CCN(Cc2nncn2C2CCCCC2)CC1	.	.	.	.
O=C(NC1CC1)c1cccn1Cc1noc(-c2ccc(Cl)cc2)n1	.	.	.	.
C[C@]12C[C@@H](Cc3ccccc3)N(C(=O)c3nonc3N)[C@H]1CCCCC(=O)N2	.	.	.	.
Cc1[nH]c(C(=O)NC2CCCCCC2)c(C)c1S(=O)(=O)N1CCCC1	.	.	.	39
Cc1ccc(NC(=O)c2cnc3ccccc3n2)cc1Cl	.	.	.	65
Cc1cccc(N2CCN(C(=O)c3noc4c3CCc3sccc3-4)CC2)c1C	.	.	.	.
O=C(Nc1cccc(C(F)(F)F)c1)c1ccc2c(c1)SC1=NS(=O)(=O)CCN12	.	.	.	.
O=C(Nc1nc2c(s1)CCC2)C1CCN(S(=O)(=O)c2ccc3c(c2)CCCC3)CC1	.	.	.	36.0
Cc1cccc(NC(=O)CSc2nnc(CNc3ccc(Cl)cc3)n2C)c1C	.	.	.	44
CS(=O)(=O)N1CCN(c2ccccc2NC(=O)COc2ccc(Br)cc2)CC1	.	72	63	92
Cc1ccc(NC(=O)CCc2nnc3c(=O)n(-c4cc(C)cc(C)c4)ccn23)cc1	.	.	.	42
CC(C(=O)NCCc1ccccc1)n1nc(-c2ccccc2)c2cc(Cl)ccc21 (configuration not stated)	.	.	.	31
Cc1c(C)n(-c2ccc(Br)cn2)c2ncn(Cc3ccccc3)c(=N)c12	.	.	.	44
CN(Cc1ccccc1)C(=O)Cn1c(=O)[nH]c2c(-c3ccccc3F)c[nH]c2c1=O	.	.	.	.
O=C(Cc1ccc(-n2c(=O)c3ccccc3n(Cc3cc(=O)n4ccccc4n3)c2=O)cc1)NCCc1ccccc1	.	.	.	49
COc1cccc(O[C@@H]2C[C@@H](NC(=O)c3ccnn3C)[C@H](N(C)C)[C@H]2O)c1	.	.	.	.
COc1ccc(S(=O)(=O)N2CCc3ccccc32)cc1C(=O)Nc1ccc2[nH]c(=O)[nH]c2c1	.	31	.	73
O=C1Cc2ccccc2C(=O)N1c1ccc2c(c1)OCO2	.	.	.	82
Cc1nc(-c2cc(C(=O)NCCN3CCOCC3)c3ccccn23)cs1	.	.	.	.
COC(=O)c1cc2c(ccn2-c2ccc(F)cc2)n1CC(=O)N(C1CCCCC1)C1CCCCC1	.	.	.	.
O=C(CCc1ccccc1)Nc1ccc2c(c1)nc1n2CCN(C2CCCC2)C1	.	.	.	31
COc1ccc2c(c1)c1nc(C)sc1n2CCN1CCOCC1	.	.	.	43
CC(C)C[C@H](NC(=O)[C@@H](Cc1ccccc1)n1c(=O)[nH]c2ccccc2c1=O)C(=O)NCC1CCC(C(=O)O)CC1 (some centres not stated)	.	.	.	.
COc1cccc(C(=O)N2CCc3nc(C(=O)Nc4ccccc4)sc3CC2)c1	.	.	.	.
O=C(Cc1ccc(S(=O)(=O)N2CCOCC2)s1)NCc1cccc(C(F)(F)F)c1	.	.	.	.
SMILES	UCHL1 inh	USP10 block	USP7 inh	USP8 block
COc1ccc([C@H]2Oc3cc(OC)cc(O)c3C(=O)[C@@H]2[C@@H]2C(=O)c3c(O)cc(O)cc3O[C@H]2c2ccc(OC)cc2)cc1	.	68	.	.
COC(=O)c1cc2c(ccn2C)n1CC(=O)N(C1CCCCC1)C1CCCCC1	.	.	.	49
CCCOc1ccc(/C(O)=C2\C(=O)C(=O)N(CCN(C)C)C2c2ccccc2)cc1 (configuration not stated)	.	.	.	.
COc1cccc(-c2noc3ncnc(NCCN4CCC(C)CC4)c23)c1	.	.	.	.
N#Cc1cccc(CN2CC[C@H](c3nnc(-c4cccnc4)o3)C2)c1	.	.	.	54
Cc1cc(OCC(=O)Nc2ccccc2)nc(N2CCCCCC2)n1	.	.	.	.
Cc1ccccc1S(=O)(=O)N1CCC(c2nc(C(=O)N(C)C)c(C)o2)CC1	.	.	.	.
Cc1cccc(OCC(=O)Nc2ccc3c(c2)NC(=O)CO3)c1	.	.	.	.
O=C(CCc1c[nH]c2ccccc12)OCC(=O)c1cc2c3c(c1)CC(=O)N3CCC2	.	.	/	32
Cc1ccc(C(=O)Nc2cc3c4c(c2)CC(=O)N4CCC3)cc1C	.	.	.	30
CCOc1cccc2c1OC(C)(C)[C@H]1CC3(CCN(C(=O)c4ccc(NC(C)=O)nc4)CC3)CO[C@H]21	.	.	.	.
Cc1cc(C)cc(N(CCC(=O)Nc2ccc(N3CCOCC3)cc2)S(=O)(=O)c2ccc(Cl)cc2)c1	.	.	.	32
c1cn(-c2ccc(-c3nn[nH]n3)cc2)cn1	.	.	.	.
CCn1cc2c(n1)c(=O)n(Cc1ccccc1)c(=O)n2CC(=O)Nc1ccc(C)cc1C	.	30	30	93
O=C(/C=C/c1ccc2c(c1)OCO2)N1CCCc2ccccc21	.	.	.	.
O=C(NCC(c1ccc(Cl)cc1)N1CCOCC1)c1cc(-c2ccccc2)on1 (configuration not stated)	.	.	.	.
O=C(c1cnn(-c2ccc(F)cc2F)c1C1CCNCC1)N1CCN(c2ncccn2)CC1	.	.	.	.
Cc1ccc(NC(=O)Cn2c(-c3cnccn3)nc(C)c(C)c2=O)cc1F	.	.	.	.
COc1cccc(NC(=O)Cn2cnc3c(c(C)c(C)n3-c3ccccc3)c2=O)c1	.	.	.	.
Cc1cc(NC(=O)Cn2c(=O)n(CCCCC(=O)NCc3ccco3)c(=O)c3ccccc32)ccc1Br	.	59.6	.	84.2
Oc1cc(OCCN2CCOCC2)ccc1-c1[nH]ncc1-c1ccc(Cl)cc1	.	.	.	84
Cc1ccc(-n2c(N)c(C(=O)NCCc3ccccc3F)c3nc4ccccc4nc32)cc1	.	.	.	33.5
COc1ccc(-c2nc3[nH]c(=O)cc(NC(=O)Cc4ccccc4)n3n2)cc1	.	.	.	60
Cc1ccc(NC(=O)Cn2c(=O)n(CCCCC(=O)NCc3ccco3)c(=O)c3ccccc32)cc1C	.	.	.	.
C[C@H]1CCC[C@]2(C)C[C@H]3OC(=O)C(CN4CCC(Cc5ccccc5)CC4)[C@H]3C=C12 (some centres not stated)	.	.	.	.
O=C(Cn1c(=O)n(CC2CCC(C(=O)NCCc3ccccc3)CC2)c(=O)c2ccccc21)Nc1ccccc1F (configuration not stated)	.	.	.	.
Cc1occc1-c1nnc(SC(C)C(=O)NCCc2ccccc2)o1 (configuration not stated)	.	.	.	.
COc1ccnc2c1c(=O)n(CC(=O)NCc1ccccc1Cl)c(=O)n2C	.	.	.	.
CC(=O)Oc1cn(CCCN2CCCC2=O)c2nc(C)n3c4ccccc4nc3c12	.	.	.	.
Cc1nc2c(c(=O)n1CC(=O)Nc1ccc(F)cc1)CCN(Cc1ccccc1)C2	.	.	.	.
